Experimental data reported in PubChem BioAssay (NCATS).
“And” between values parts separate entries of the source, which are not always exact repeats. Equal entries are not always repeated. The source made the active and inactive calls.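 How the source made its calls: active means compounds whose dose series gives a full or clear partial fitted curve of increased nuclear translocation; inconclusive means weak partial curve or effect only at the top dose; inactive means no dose-dependent translocation response.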 Peptide text beside a SMILES is read from it.

Target: Glucocorticoid receptor (Homo sapiens) (UniProt P04150)
Sequence (P04150 whole entry, looked up): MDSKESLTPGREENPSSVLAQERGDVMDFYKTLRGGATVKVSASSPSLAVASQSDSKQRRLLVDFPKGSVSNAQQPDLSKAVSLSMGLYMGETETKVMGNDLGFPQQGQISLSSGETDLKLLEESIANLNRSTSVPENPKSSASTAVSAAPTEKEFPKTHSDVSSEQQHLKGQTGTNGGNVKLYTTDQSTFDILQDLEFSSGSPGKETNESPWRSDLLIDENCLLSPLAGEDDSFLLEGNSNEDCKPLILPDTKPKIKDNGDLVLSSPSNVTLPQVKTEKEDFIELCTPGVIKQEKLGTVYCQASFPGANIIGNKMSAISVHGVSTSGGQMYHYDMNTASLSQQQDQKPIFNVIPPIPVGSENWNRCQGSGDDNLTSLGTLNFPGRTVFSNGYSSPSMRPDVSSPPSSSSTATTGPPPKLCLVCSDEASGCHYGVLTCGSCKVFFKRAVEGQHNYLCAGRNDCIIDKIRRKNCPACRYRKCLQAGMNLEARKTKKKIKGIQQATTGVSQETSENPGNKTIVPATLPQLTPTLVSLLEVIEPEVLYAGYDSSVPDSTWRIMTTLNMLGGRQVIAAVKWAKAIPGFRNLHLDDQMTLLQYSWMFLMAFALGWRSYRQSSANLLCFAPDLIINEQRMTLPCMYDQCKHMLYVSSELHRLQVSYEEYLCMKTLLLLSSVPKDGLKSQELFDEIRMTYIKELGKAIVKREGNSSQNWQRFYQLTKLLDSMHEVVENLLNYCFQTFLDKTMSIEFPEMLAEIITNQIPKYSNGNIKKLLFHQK
Assay: GR-GFP Redistribution (AID 450)
Conditions: U2OS GR-GFP nuclear translocation, laser cytometry, 2 h
Source text: NIH Molecular Libraries Screening Centers Network [MLSCN]
NIH Chemical Genomics Center [NCGC]
The glucocorticoid receptor (GR) Redistribution assay (BioImage) enables the visualization of GR cytoplasmic to nuclear translocation by the use of a GR-GFP fusion. GR is normally cytosolic, however ligands such as dexamethasone, cause nuclear translocation where the protein binds to response elements and interacts with various co-factors to modulate transcription. Because both functional agonists and antagonists can induce nuclear translocation, this assay can detect ligands regardless of their effects on gene expression. GR-GFP expressing U20S cells were used here. Dexamethasone was the positive control for translocation and data normalization. Detection of nuclear translocation was performed in 1536-well plates using the Acumen laser scanning plate cytometer (TTP LabTech). Validation of this assay and a detailed protocol have been described.
NCGC Assay Protocol Summary:
GR-GFP U2OS cells were maintained in DMEM with Glutamax and high glucose, 1% v/v penicillin-streptomycin, and 0.5 mg/mL Geneticin. For cell culture, 10% […] fetal bovine serum (FBS) was used (Invitrogen #26140-079). For cell plating 10% dextran, charcoal-stripped FBS (Hyclone SH30068.03) was used. U2OS cells were trypsin treated, suspended in medium, and passed through a 40 um basket filter. The cells were seeded at 600 cells/5 uL/well into clear-bottom black sided 1536-well plates and incubated for approximately 20 hrs, 37degC, 5%, CO2 in a tissue culture incubator. Twenty-three nL of compound was delivered by pin tool and the plates were incubated as above for 2 hrs. The compounds were tested as a 7-point titration ranging from 46 uM to 0.6 nM. The cells were fixed using the Kalypsys Washer/Dispenser station. The fixing protocol involved aspiration of the cell media, addition of 6 uL/well of PBS, aspiration of PBS, addition of 5uL/well of 100% methanol, aspiration of methanol, and addition of 3 uL/well PBS with 1.5 uM propidium iodide (PI). The plates were read by the Acumen Explorer using a 1 x 8 um scan of the whole well area. PI fluorescence triggered the collection of PI and GFP signals. A nuclei population was defined by a 10 to 100 um width and depth filter that eliminated small and large fluorescent particles. Two subpopulations of nuclei were then defined by peak intensity of GFP fluorescence to obtain translocated and untranslocated objects. The number of translocated objects was used for data normalization.
Keywords: NIH Roadmap, MLSCN, MLI, MLSMR, sOGT, qHTS, NCGC
Potency means the concentration at half of the fitted maximal effect.

Row | SMILES | Potency
1 | COC(=O)C1=C(C)NC(C)=C(C(=O)OCCCN2CCC(c3ccccc3)(c3ccccc3)CC2)[C@H]1c1cccc([N+](=O)[O-])c1 | > 46 µM (inactive)
2 | CC1(C)S[C@@H]2[C@H](NC(=O)Cc3ccccc3)C(=O)N2[C@H]1C(=O)O | > 20.6 µM (inactive)
3 | O=C(O)CC/C=C\CC[C@H]1[C@@H](N2CCCCC2)[C@@H](O)C[C@@H]1OCc1ccc(-c2ccccc2)cc1 | > 46 µM (inactive)
4 | CN1Cc2c(N)cccc2C(c2ccccc2)C1 (stereo not drawn) | > 20.6 µM (inactive)
5 | CC1(C)S[C@@H]2[C@H](NC(=O)[C@@H](NC(=O)N3CCNC3=O)c3ccccc3)C(=O)N2[C@H]1C(=O)O | > 20.6 µM (inactive)
6 | CCCC(=O)O[C@]1(C(=O)COC(C)=O)CC[C@H]2[C@@H]3C[C@H](F)C4=CC(=O)C=C[C@]4(C)[C@@]3(F)[C@@H](O)C[C@@]21C | 0.00371 µM (active)
7 | Nc1c(Br)cc(Br)cc1CNC1CCC(O)CC1 (stereo not drawn) | > 20.6 µM (inactive)
8 | CC(C)N=c1cc2n(-c3ccc(Cl)cc3)c3ccccc3nc-2cc1Nc1ccc(Cl)cc1 | > 20.6 µM (inactive)
9 | COC(=O)CCC(=O)CN | > 20.6 µM (inactive)
10 | COc1ccc(CCNC[C@H](O)c2ccc(O)cc2)cc1OC | > 46 µM (inactive)
11 | Cc1onc(-c2ccccc2)c1C(=O)N[C@@H]1C(=O)N2[C@@H]1SC(C)(C)[C@@H]2C(=O)O | > 20.6 µM (inactive)
12 | CCCC(=O)Nc1ncnc2c1ncn2[C@@H]1O[C@@H]2COP(=O)(O)O[C@H]2[C@H]1OC(=O)CCC | > 46 µM (inactive) and > 20.6 µM (inactive)
13 | Cc1c(C)c2c(c(C)c1O)CC[C@@](C)(CCC[C@@H](C)CCC[C@@H](C)CCCC(C)C)O2 | > 20.6 µM (inactive)
14 | O=C(O)CCC(=O)C(=O)O | > 46 µM (inactive)
15 | CCN(CC)Cc1cc(Nc2ccnc3cc(Cl)ccc23)ccc1O | > 20.6 µM (inactive)
16 | CC[N+](C)(C)Cc1ccccc1Br | > 46 µM (inactive) and > 20.6 µM (inactive)
17 | C[C@]12C=CC(=O)C=C1CC[C@@H]1[C@@H]2[C@@H](O)C[C@@]2(C)[C@H]1CC[C@]2(O)C(=O)COC(=O)CCC(=O)O | 0.0285 µM (active)
18 | CC(=O)OCC(=O)[C@@]12OC3(CCCC3)O[C@@H]1C[C@H]1[C@@H]3CCC4=CC(=O)C=C[C@]4(C)[C@@]3(F)[C@@H](O)C[C@@]12C | 0.000571 µM (active)
19 | CC(Cc1ccc(O)c(O)c1)C(C)Cc1ccc(O)c(O)c1 (stereo not drawn) | > 20.6 µM (inactive)
20 | Cc1cc(C(=O)NNCc2ccccc2)no1 | > 20.6 µM (inactive)
21 | O=C1CSC2(CCN(CCCN3c4ccccc4Sc4ccc(Cl)cc43)CC2)N1 | > 46 µM (inactive)
22 | CN(C)CCCN1c2ccccc2C(C)(C)c2ccccc21 | > 46 µM (inactive)
23 | CC(=O)N[C@@H](CC(=O)O)C(=O)N[C@@H](CCC(=O)O)C(=O)O (Ac-Asp-Glu-OH) | > 20.6 µM (inactive) and > 46 µM (inactive)
